# DRD3 antagonist = D3 dopamine receptor (human) antagonism. P35462. D3R cells, DiscoveRx beta-arrestin luminescence, antagonist mode; hits give low values. max response, negative = inhibition, %. 360,000 compounds, 2.5% hits; in the data active = max response below about -50%; inconclusive = no clear call, values can overlap the other calls
# Target sequence (P35462 whole entry, looked up): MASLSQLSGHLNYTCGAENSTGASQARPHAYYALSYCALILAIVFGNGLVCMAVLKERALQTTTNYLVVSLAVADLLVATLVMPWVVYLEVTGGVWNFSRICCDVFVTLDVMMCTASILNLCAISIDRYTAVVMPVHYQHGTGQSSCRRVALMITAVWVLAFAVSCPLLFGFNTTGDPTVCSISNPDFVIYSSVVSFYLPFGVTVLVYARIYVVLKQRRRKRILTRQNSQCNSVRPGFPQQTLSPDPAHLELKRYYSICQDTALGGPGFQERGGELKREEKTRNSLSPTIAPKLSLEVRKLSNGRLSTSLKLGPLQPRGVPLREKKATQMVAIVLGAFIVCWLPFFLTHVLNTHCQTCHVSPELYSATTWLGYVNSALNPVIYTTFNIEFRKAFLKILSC
#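 Cells expressing the human receptor were seeded at 1500 cells/well, incubated overnight at 37 degrees C in 5% CO2, then exposed to library compounds with dopamine controls for 90 minutes at 37 degrees C before luminescent detection.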
# D1 antagonist = blocks dopamine activation of the human D1 receptor. P21728. HEK293 TREx D1 cells, calcium flux, dopamine EC80; hits give low values. activity change, negative = inhibition, % at 10 µM. 360,000 compounds, 3.2% hits; in the data active = activity change below about -30%
#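 Tetracycline-induced HEK293 Trex D1 cells, force-coupled to calcium, dye-loaded; compounds added and read 180 s, then EC80 dopamine added and calcium flux tracked kinetically another 180 s.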
# D1 agonist = agonists of human D1 dopamine receptor; 360,000 compounds, 1% hits; activation, % at 2 µM; P21728; HEK293 T-REx D1 cells, calcium flux, agonist mode; in the data active = activation above about 30%
#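 Inducible HEK293 T-REx D1 cells, force-coupled to calcium signalling, were plated at 4000 cells/well with tetracycline and held overnight at 30 C. After no-wash calcium dye loading, compound-evoked calcium rise over 180 s flagged agonists.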
# D1 potentiator = human D1 dopamine receptor positive modulation; P21728; HEK293 TREx D1 cells, calcium flux, dopamine EC20 potentiation; potentiation, % at 10 µM; 360,000 compounds, 0.036% hits; in the data active = potentiation above about 30%
# DRD3 agonist = agonists of human D3 dopamine receptor | P35462 | D3R DiscoveRx beta-arrestin cells, luminescence, 90 min | max activation, % | 410,000 compounds, 0.58% hits | AID 652048; in the data active = max activation above about 30%
#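 Agonist-mode cell screen: cells plated at 1500/well and incubated overnight at 37 °C, then exposed to library compounds for 90 min at 37 °C. Detection reagent was added for 30–60 min at room temperature, and luminescence was read.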
# Numbers stand for hits; 0 = inactive; ? = inconclusive; - = not tested or not shown. Most compounds without a hit are left out; they make up all but 6% or so of the library.
SMILES,DRD3 antagonist,D1 antagonist,D1 agonist,D1 potentiator,DRD3 agonist
O=C(CCNC(=O)c1ccc([N+](=O)[O-])cc1)Nc1ccc(F)cc1,0,-39,0,0,0
COc1ccc(NC(=O)CC2Oc3ccc(C)cc3NC2=O)cc1Cl (stereo not given),-,0,0,0,0
Cc1ccc(Nc2c(F)cccc2Cl)c(CC(=O)O)c1,-,-,-,-,0
Cc1ccc(-n2ncc3c(NCCCc4ccccc4)ncnc32)cc1C,-,0,0,0,0
COc1ccc(C2C(C(=O)Nc3ccccc3)=C(C)Nc3nc(-c4ccccc4)nn32)cc1OC (stereo not given),-,0,0,0,0
C(=C\c1ccccc1)/CN1CCN(C(c2nnnn2Cc2ccccc2)C2CC2)CC1 (stereo not given),-62,-,-,-,0
Oc1ccc(CNc2cccc(C(F)(F)F)c2)c2cccnc12,-,0,0,0,-
COc1ccc(NC(=O)NCCN2CCN(c3cccc(Cl)c3)CC2)cc1,-58,-61,0,0,0
CCn1c(SC(C)C(=O)NCC2CCCO2)nc2ccccc21 (stereo not given),0,0,0,0,0
COc1cc(/C=C/C(=O)c2ccc([N+](=O)[O-])o2)ccc1O,-98,0,0,0,0
O=C(CCc1nnc(-c2ccc(-c3ccccc3)cc2)o1)N1CCCCC1,0,0,0,0,32
CCCCn1nnnc1C(c1cc2ccccc2o1)N1CCN(C/C=C/c2ccccc2)CC1 (stereo not given),-72,-,-,-,0
Cn1c(Cc2csc(N)n2)nnc1SCC(=O)NC1CCCCC1,-57.4,0,0,0,0
O=C(CNCCc1ccc(Cl)cc1)Nc1ccc(C(=O)N2CCCCC2)cc1,0,0,34,0,0
CC(=O)Nc1ccc(NC(=O)CSc2nnc(-c3ccccc3)n2Cc2ccc3c(c2)OCO3)cc1,-102.7,0,0,0,0
Cc1ccccc1Cn1c2ccccc2c2cnn(CC(=O)NCCc3ccccc3)c(=O)c21,-,0,0,0,0
CC(C)Cc1ccc(C(C)C(=O)OCC(=O)c2c[nH]c3ccccc23)cc1 (stereo not given),0,0,37,0,0
COc1cc2c(=O)n(CC3CCCO3)c(=O)n(CC(=O)Nc3cccc(Cl)c3)c2cc1OC (stereo not given),0,-44,0,0,0
COc1ccc(F)cc1C(=O)C1CCCN(Cc2c[nH]c3ccccc23)C1 (stereo not given),-106.7,-43.1,46.8,0,0
COc1ccc2[nH]c(C(=O)O)c(CCN3C(=O)c4cccc([N+](=O)[O-])c4C3=O)c2c1,0,0,0,0,0
CCN(C(=O)CCc1nc(-c2ccc(OC)cc2)no1)c1cc(OC)ccc1OC,0,-49,0,0,0
COC(=O)Nc1ncc(CN2CCc3ccccc3C2)s1,-74,0,0,0,0
COc1ccccc1OCc1ccc(C(=O)NN)o1,0,0,0,0,0
O=S(=O)(NCCC1=CCCCC1)c1ccc(Br)cc1,0,-30,0,0,0
CN1CCN(c2ccc(CNC(=O)c3cccc4c(-c5ccc(F)c(F)c5)coc34)cc2)CC1,-83.1,-,-,-,0
SMILES,DRD3 antagonist,D1 antagonist,D1 agonist,D1 potentiator,DRD3 agonist
CCOC(=O)c1ccc(N2CCCCC2)c(NS(=O)(=O)c2cccc(C(F)(F)F)c2)c1,0,-48,0,0,0
O=C(CCC(=O)c1cccs1)NNC(=O)c1ccccc1Cl,0,0,0,0,0
Cc1ccc(CNC(=O)Cn2ccn(-c3ccc(F)cc3)c(=O)c2=O)cc1,-,0,0,0,0
CCOC(=O)C(Oc1ccc2c(-c3ccccc3)cc(=O)oc2c1)c1ccccc1 (stereo not given),0,-31,0,0,0
Cc1cccc(-c2noc(CN(C(=O)c3ccc(C)c(C)c3)C(C)C)n2)c1,-,0,0,0,0
Cc1ccc(C)c(NC(=O)CSc2nncn2C)c1,0,-33.4,0,0,0
CCOc1ccc(CNC(=O)C2CCN(C(=O)c3ccc(-n4ccc5ccccc54)s3)CC2)cc1,-,0,0,0,0
COc1ccc(NC(=O)C2C3C=CC(C3)C2C(=O)NCc2ccco2)c(OC)c1 (stereo not given),-55.7,0,0,0,0
Cc1n[nH]c2ccc(Br)cc2c1=O,0,-,-,-,0
COc1ccc(Cc2nc(-c3ccc(-n4cccc4)cc3)no2)cc1,0,0,0,0,0
CCc1ccc(N(CC(=O)NC2CC2)S(=O)(=O)c2ccc(C)cc2)cc1,0,-43,0,0,0
CC(C)Oc1ccc(C(=O)CCN2CCOCC2)cc1,0,-,-,-,0
CCCc1ccc(C(O)c2ncc(-c3ccccc3)[nH]2)cc1 (stereo not given),0,-,-,-,0
O=C(COc1cccc2cccnc12)Nc1ccccc1,0,0,0,0,0
C=C1CC(Cn2cc(Br)c(=O)[nH]c2=O)(c2ccc(-c3ccccc3)cc2)OC1=O (stereo not given),-89,-,-,-,0
COc1ccc(NC(=O)CN(C)C(=O)c2ccc(=O)[nH]c2)cc1,0,0,0,0,0
CCn1nc(C(=O)NNC(=O)COc2ccc(OC)cc2)c2ccccc2c1=O,0,0,0,0,0
Cc1ccc(-n2nc(C)c3c(C(F)(F)F)cc(-c4cccnc4)nc32)cc1C,-,-49.9,0,0,0
Cc1ccccc1-n1nnnc1SCc1csc(-c2ccccc2)n1,0,-34.5,0,0,0
CCc1ccc2c(c1)C1(NN=C(c3ccc(C)cc3)S1)C(=O)N2 (stereo not given),-94,0,0,0,0
COc1ccc(CC(=O)N(C)CC(=O)Nc2ccc(F)cc2)cc1S(=O)(=O)N1CCOCC1,0,0,0,-,0
CN1CCN(Cc2c(C#N)c3ccccc3n2C)CC1,0,0,0,0,0
CCCCCCCOC(=O)c1ccc(OC(=O)c2cccnc2)cc1,0,0,0,0,0
CN(C)S(=O)(=O)c1ccc(Cl)c(NC(=O)CN2CCc3ccccc3C2)c1,0,0,0,0,74
CC(=O)Nc1ccc(S(=O)(=O)NNc2ccc([N+](=O)[O-])cc2)cc1,0,0,0,0,0
CC1(C)Oc2ccc3ccc(=O)oc3c2[C@@H](O)[C@@H]1O,0,0,0,0,87
COC(=O)c1cn(CCC#N)nc1-c1ccc2ccccc2c1,0,0,0,0,0

# Source: PubChem
